More than one record can exist for a structure, and the calls need not agree. Calls of active or inactive are those of the source. The calls were made as follows: active = hit-call score of the fitted dose curve at least 0.9, where 1 is the maximum; inactive = score below 0.9.
The compounds below were run on Cyclin D1 (CCND1), CCND1 (gene 595) (assay: LTEA_HepaRG_CCND1: Life Technologies and Expression Analysis (LTEA) Assay for Cyclin D1 (CCND1) using HepaRG (AID 2283451;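 as to AC50: TaqMan qRT-PCR transcript level normalised to ACTB GAPDH and POLR2A housekeeping genes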)). Details: mRNA level, 48 h; actives raise or lower the signal.
Description: LTEA_HepaRG is a cell based, multiplexed-readout assay that uses HepaRG, a human liver cell line, with measurements taken at 48 hours after chemical dosing on a 96-well plate.LTEA_HepaRG_CCND1 is one of 102 assay component(s) measured in the LTEA HepaRG cell culture assay. It is a marker of Cell proliferation, survival, death.Data from the assay component LTEA_HepaRG_CCND1 was analyzed into 1 endpoint. This assay endpoint, LTEA_HepaRG_CCND1, was analyzed with bidirectional fitting relative to DMSO as the negative control and baseline of activity. Using a type of inducible reporter, measures of mRNA induction for gain or loss-of-signal activity can be used to understand regulation of transcription factor activity. To generalize the intended target to other relatable targets, this assay endpoint is annotated to the cell cycle intended target family, where the subfamily is Cell proliferation, survival, death.
A total of 1060 chemcials from the ToxCast library were tested in eight-point concentration-response experiments. Cell culture and cytotoxicity assays were conducted at Thermo Fisher Scientific's Custom Services facility (Madison, WI). A single lot of human HepaRG cells (Thermo Fisher Scientific, Frederick, MD) was used for the cell culture experiments. 96-well format collagen type I coated plates of human HepaRG cells were prepared using established methods. Briefly, cryopreserved HepaRG cells were thawed, plated at a density of approximately 100,000 cells/well in HepaRG Thaw, Plate, and General Purpose media (HPRG770, Thermo Fisher Scientific), and incubated for 48 hours. 0.5% DMSO was selected as vehicle control to balance the requisite need of DMSO in HepaRG cultures to maintain differentiation (for example, baseline metabolism, proportions of hepatocytes vs. cholangiocytes), while enabling further hepatic receptor pathway activation (for example, PXR and CAR) in response to chemical exposure. 48 hours after plating, the culture medium was replaced with HepaRG Serum-Free Incudtion Media. Cells were exposed to each test chemical in duplicate and maintained in CO2 incubators for another 48 hours. Chemical plates were thawed to room temperature and 200x concentrations of treatment groups were prepared. 8-point conentration-reponse curves were made with the highest exposure at 100 uM, followed by half-log dilutions, all in 0.5% DMSO. Each test plate contained variouse controls, induction positive controls (1mM phenobarbital), cytotoxicity positive controls ([…] aflatoxin B1), vehicle controls (0.5% DMSO), and total lysis controls (0.5% DMSO). Cell morphology images were taken using an Essen IncuCyte FLR automated microscope, with six 96-well plates imaged in about 24 minutes. Images were captured and exported and JPEG files. Spent culture media was transfered to black-well plates for the LDH assay, and remaining media was sorted at -80 C for later use. Cells were treated with RLT buffer and frozen until shipped for gene expression analysis. Total RNA was isolated from the cell suspension in 75 uL of Buffer RLT (Qiagen, Germantown, MD 20874) by Quintiles/Expression Analysis (Durham, NC) using a custom isolation procedure. Total RNA from each plate well was transferred to a preamplification plate. Fluidigm's 96.96 Dynamic ArrayTM (Fluidigm, Amsterdam, the Netherlands) technology was used for gene expression analyses by quantitative reverse transcription polymerase chain reaction (qRT-PCR, performed by Quintiles/Expression Analysis, Durham, NC)89. Standard TaqManTM Assays (Applied Biosystems/ThermoFisher Scientific, Foster City, CA) were used to assess the expression of 93 genes selected based on their selectivity and sensitivity to important hepatic receptors known to be modulated by environmental chemicals; importance in human hepatocyte functionality; and hepatotoxicity. […]

Row | Compound | outcome | AC50
1 | CC(C)(OO)c1ccccc1 | inactive | 
2 | C=C(C)C(=O)[O][Sn]([CH2]CCC)([CH2]CCC)[CH2]CCC | inactive | 
3 | CCCCCCCCc1ccc(O)cc1 |  | 0.346 µM (active)
4 | CC(C)(c1ccccc1)c1ccc(O)c(C(C)(C)c2ccccc2)c1 | inactive | 
5 | CN(C)N=O | inactive | 
6 | C[C@]12CCC(=O)C[C@@H]1CC[C@@H]1[C@@H]2CC[C@]2(C)[C@@H](O)CC[C@@H]12 | inactive | 
7 | O=C1C2(Cl)C3(Cl)C4(Cl)C(Cl)(Cl)C5(Cl)C3(Cl)C1(Cl)C5(Cl)C24Cl (configuration not stated) |  | 92.9 µM (active)
8 | CC(=O)[O][Hg][c]1ccccc1 |  | 3.75 µM (active)
9 | CCOP(=S)(OCC)SCSP(=S)(OCC)OCC | inactive | 
10 | CCC(C)(C)c1ccc(O)c(C(C)(C)CC)c1 | inactive | 
11 | C=CC(=O)OCCCCCC(C)C | inactive | 
12 | CCC(=O)C(CC(C)N(C)C)(c1ccccc1)c1ccccc1 (configuration not stated) | inactive | 
13 | O=C(O)C(F)(F)C(F)(F)C(F)(F)C(F)(F)C(F)(F)C(F)(F)C(F)(F)C(F)(F)C(F)(F)C(F)(F)F | inactive | 
14 | Cn1sc(Cl)cc1=O | inactive | 
15 | Cc1ccccc1N | inactive | 
16 | CC(C)(C)CC(C)(C)c1ccc(O)cc1 | inactive | 

Row | Compound | outcome | AC50
17 | O=C(O)C(F)(F)C(F)(F)C(F)(F)C(F)(F)C(F)(F)C(F)(F)F | inactive | 
18 | O=C(O)C(Cl)(Cl)Cl | inactive | 
19 | ClCC(Cl)CCl | inactive | 
20 | CCOP(=S)(OCC)Oc1nc(Cl)c(Cl)cc1Cl | inactive | 
21 | COc1cc(-c2ccc(N)c(OC)c2)ccc1N | inactive | 32.7 µM (active)
22 | O=c1[nH]c(=O)[nH]c(=O)[nH]1 | inactive | 
23 | C[C@@H]1C[C@@H]([C@H](O)CC2CC(=O)NC(=O)C2)C(=O)[C@@H](C)C1 |  | 3.34 µM (active)
24 | ClC1(Cl)C2(Cl)C3(Cl)C4(Cl)C(Cl)(Cl)C5(Cl)C3(Cl)C1(Cl)C5(Cl)C24Cl (configuration not stated) | inactive | 
25 | CC(C)(C)c1cc(O)ccc1O | inactive | 
26 | CC12CC1(C)C(=O)N(c1cc(Cl)cc(Cl)c1)C2=O (configuration not stated) | inactive | 
27 | CCN1CCC2(CC1)COc1cc3c(cc12)N(C(=O)c1ccc(-c2ccc(-c4nnc(C)o4)cc2C)cc1)CC3 |  | 30.8 µM (active)
28 | O=[N+]([O-])c1ccc(O)c([N+](=O)[O-])c1 |  | 12.6 µM (active)
29 | Oc1cccc2cccnc12 | inactive | 
30 | O=C(Nc1ccc2[nH]ccc2c1)c1cc2cc(F)ccc2n1Cc1cccc(F)c1 |  | 39.5 µM (active)
31 | NC(=O)O | inactive | 

— PubChem BioAssay (EPA / NIEHS)
